An excerpt weighted towards active compounds, which were near 1.7% of everything screened.
GLP1R inv ag = GLP-1 receptor (human) inverse agonism. P43220. HEK293 GLP-1R CRE-luciferase, luminescence, 24 h; GLP-1R form is constitutively active. Potency, µM (highest dose often 38.3 µM), without a hit: top-dose activity change, negative = inhibition, hits mostly inhibitors. 410,000 compounds, 1.6% hits; also: % is scaled to controls: 0 for no effect and ±100 for the full control effect; nearly all actives have a fitted effect of over 55% in size
Target sequence (P43220 whole entry, looked up): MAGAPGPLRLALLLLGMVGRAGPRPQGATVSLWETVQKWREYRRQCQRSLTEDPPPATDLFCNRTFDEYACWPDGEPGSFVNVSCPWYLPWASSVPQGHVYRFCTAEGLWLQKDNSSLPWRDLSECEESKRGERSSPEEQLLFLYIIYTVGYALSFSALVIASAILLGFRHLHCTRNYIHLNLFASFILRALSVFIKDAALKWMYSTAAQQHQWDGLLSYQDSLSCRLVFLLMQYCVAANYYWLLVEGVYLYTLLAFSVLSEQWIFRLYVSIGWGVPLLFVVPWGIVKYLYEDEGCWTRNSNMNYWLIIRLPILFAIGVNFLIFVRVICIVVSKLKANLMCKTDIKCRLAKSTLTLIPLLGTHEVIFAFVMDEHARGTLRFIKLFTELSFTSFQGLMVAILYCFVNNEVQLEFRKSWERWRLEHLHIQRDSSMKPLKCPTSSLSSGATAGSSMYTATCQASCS
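Readout was luciferase luminescence, measured 12 min after detection reagent at room temperature. Beforehand, GLP-1R reporter HEK293 cells had sat 12 h, then received compounds for 24 hr at 37 deg C.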
GLP-1R agonist = activates the human GLP-1 receptor. HEK293 GLP-1R CRE-luciferase, luminescence, 4-6 h; cells express a hypersensitive GLP-1R form. AID 624172. P43220. Potency, µM (doses to about 45.6 µM), for inactives: at the top dose activation, most hits filed as activators. 380,000 compounds, 0.007% hits; also: % of control where 0% means no effect
GLP1R cytotox = cytotoxicity counter-screen for GLP-1 receptor inverse agonists; HEK293 cAMP-luciferase reporter cells, luminescence, 24 h; 410,000 compounds, 0.13% hits; Potency, µM (highest dose often 38.3 µM), inactives show top-dose activity change, negative = inhibition, actives largely listed as inhibitors;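 also: loss of luciferase light is scored as toxicity; % is scaled to controls: 0 for no effect and ±100 for the full control effect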
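1536-well qHTS counterscreen of the MLSMR; 200 cells/uL, 12 h pre-incubation, 23 nL cpd, 24 h at 37 deg C 5% CO2, luciferase detection reagent, 12 min RT, luminescence. Inhibition = undesired.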
* marks the source's active call; other numbers are inactive results; ? = inconclusive; nt = no result given. Calls follow the shape of the dose curve; as a rule, active = well fitted curve in the direction sought with a large enough effect; inconclusive = small, poorly fitted or top-dose-only effect, or another doubt; inactive = no such curve, though single readings can be large; an effect the other way counts as inactive or inconclusive. Potency is read from the fitted curve at half-maximal effect.

SMILES	GLP1R inv ag	GLP-1R agonist	GLP1R cytotox
CC(=O)N1c2ccc(S(=O)(=O)N(C)CC(=O)N(Cc3ccccc3)C(C)C)cc2CC1C (stereo not given)	9%	nt	-2%
O=C(c1ccc(N2CCCCC2)c([N+](=O)[O-])c1)N1CCOCC1	0%	5%	?
CC(C)N1CC(C(=O)Nc2ccc(F)c(Cl)c2)CC1=O (stereo not given)	-7%	-2%	0%
O=C(Nc1ccccc1)/C(=C/c1cccc(Br)c1)NC(=O)c1ccco1	2%	6%	9%
Cc1ccccc1C(=O)N1CCC(C(=O)Nc2nc3ccc(F)cc3s2)CC1	10µM*	-7%	-5%
Cc1nn2c(NC(C)C)c3c(nc2c1-c1ccccc1)CCC3	10µM*	23%	-8%
COc1ccc(CCNC(=O)CN2C(=O)NC(Cc3c[nH]c4ccccc34)C2=O)cc1 (stereo not given)	?	14%	-9%
CCCCCCCCCCCCCCCC[n+]1cccc2ccccc21	?	-18%	?
CCOc1ccc(NC(=O)NC23CC4CC(CC(C4)C2)C3)cc1	2.5µM*	9%	-8%
CC(C)c1ccc(C2(C)NC(=O)N(CC(=O)NCC3COc4ccccc4O3)C2=O)cc1 (stereo not given)	?	-19%	-28%
Cc1ccc(OCc2cc(C(=O)N3CCCCCCC3)no2)cc1C	?	18%	4%
O=C(CNc1cccc(S(=O)(=O)N2CCCC2)c1)Nc1cccc(F)c1	?	7%	4%
O=C1CN(CC(=O)Nc2cccc(Cl)c2Cl)c2ccccc2N1	10µM*	9%	1%
c1ccc(OCCNc2nc(NCC3CC3)nc3ccsc23)cc1	8.9µM*	-2%	-10%
COCCCn1c(-c2ccc(S(=O)(=O)N3CCOCC3)cc2)csc1=Nc1ccccc1	13%	-2%	2%
COc1ccc(C(CCNCc2ccc(N(C)C)cc2)c2ccccc2OC)cc1 (stereo not given)	10µM*	15%	?
CC(=O)Nc1ccc(SC[C@H](C)CN2CC[C@H](C(C)(C)C)CCC2=O)cc1	10µM*	4%	-32%
COc1cc2ccccc2cc1C(=O)Nc1ccc2oc(-c3ccc(F)cc3)nc2c1	1%	nt	-1%
CCCCC(C)Sc1nc2c([nH]1)c(=S)n(C)c(=O)n2C (stereo not given)	?	15%	?
Cc1ccc(-n2nc(CO)c(C(=O)NCCC(C)C)n2)cc1C	-4%	nt	2%
COc1cc(/C=N/NC(N)=S)cc(Br)c1OCc1ccccc1F	-7%	0%	5.6µM*
Cc1ccc(CN2CC(N3CCCCC3)CS2(=O)=O)cc1 (stereo not given)	27%	-2%	2%
CCOc1ccc(-c2cc(C(=O)N3CCN(c4ccccn4)CC3)c3ccccc3n2)cc1	-17%	-10%	-31%
O=C(CC1CC2CCC1C2)OCC(=O)c1c[nH]c2ccccc12 (stereo not given)	10µM*	4%	-21%
CCSc1nnc(NC(=O)NC(C)(C(F)(F)F)C(F)(F)F)s1	10µM*	-1%	-22%
SMILES	GLP1R inv ag	GLP-1R agonist	GLP1R cytotox
O=C(NC1CCCCC1)C(c1ccc(-c2ccccc2)cc1)n1c(=O)c(-c2ccco2)nc2ccccc21 (stereo not given)	-20%	nt	-2%
Cc1ccc(S(=O)(=O)N2[C@@H](c3ccc(Br)cc3)C(C(=O)O)=CC[C@H]2c2ccc(Cl)cc2)cc1	11µM*	-11%	-20%
CC(C)c1c(C(=O)N/N=C/C2CC=CCC2)nnn1-c1nonc1N (stereo not given)	13%	1%	4%
COc1cccc(C(=O)NCC(=O)N2CCC3(CC2)NCCc2[nH]cnc23)c1OC	13%	0%	-5%
COC(=O)c1ccccc1NC(=O)Nc1ccc(C(=O)N2CCCC2)cc1	?	-10%	-12%
CCCCCCCN1C2=NCCCN2c2ccccc21	10µM*	5%	-28%
Cc1ccc2nc(SCc3nc(-c4ccccc4C)no3)[nH]c2c1	?	2%	-4%
O=C1CN(C(=O)c2ccc(Br)o2)C(c2ccccc2)c2cc(Cl)ccc2N1 (stereo not given)	?	6%	4%
Cc1ccc(-n2cccn2)c(CN2CCCC(C(=O)c3sccc3C)C2)c1 (stereo not given)	?	4%	11µM*
O=C(COc1ccc(Br)cc1Br)NC(=O)NC1CCCC1	?	16%	-2%
O=S(=O)(Nc1ccc(-c2ccc(N3CCCC3)nn2)cc1)c1ccc(Cl)cc1	?	nt	-3%
N#CC1(Cc2ccc([N+](=O)[O-])cc2)c2ccccc2C=CN1C(=O)c1ccccc1 (stereo not given)	5%	-30%	18%
COc1cc2c(cc1OC)C(COc1ccccc1OC)N(C(=O)C(C)C)CC2 (stereo not given)	17%	11%	14%
COc1ccc(CNC(=O)c2ccc3nc(CCc4ccccc4)oc3c2)cc1OC	?	nt	-1%
CC1OC(CC(=O)O)CC2=C1C(=O)c1c(O)cccc1C2=O (stereo not given)	?	-28%	0.89µM*
CN1CCCC(OC(=O)c2ccc(C#N)cc2)C1 (stereo not given)	2%	10%	1%
CCOc1cccc2sc(N(CCCN(C)C)C(=O)c3ccc(S(=O)(=O)N(C)Cc4ccccc4)cc3)nc12	?	-19%	?
CC(O)CNc1nc2sc3c(c2c(=O)n1CCc1ccccc1)CCCCC3 (stereo not given)	4.5µM*	20%	?
O=C(COc1ccccc1-c1ccccc1)N/N=C/c1ccncc1	?	8%	-7%
CNC(=O)C1CC(=O)N(c2ccc(OCC(=O)Nc3ccc(F)cc3)cc2)C1 (stereo not given)	26%	5%	11%
O=C1/C(=C\c2ccc(Cl)c(Cl)c2)CN(C(=O)CCN2CCOCC2)C/C1=C/c1ccc(Cl)c(Cl)c1	?	-14%	2.8µM*
CC1CC(C)CN(C(=O)C(C)N2CCN(S(=O)(=O)c3ccc(C(F)(F)F)cc3)CC2)C1 (stereo not given)	10µM*	4%	-5%
CCOC(=O)Cc1nnc(NC(=O)CSc2ncc(-c3ccccc3)nn2)s1	5%	1%	-4%
O=C(COc1ccc2c(c1)C(=O)CC1(CCCCC1)O2)NCc1ccccn1	0%	33%	24%
CCN1CCN(C(=O)CN(c2cccc(Br)c2)S(=O)(=O)c2ccccc2)CC1	0%	0%	-1%
SMILES	GLP1R inv ag	GLP-1R agonist	GLP1R cytotox
CCC1CCCCN1S(=O)(=O)c1ccc(NC(=O)c2cccnc2)cc1 (stereo not given)	?	-1%	8%
O=c1[nH]c(/C=C\c2cccc(O)c2)nc(O)c1[N+](=O)[O-]	4%	-1%	0%
CCCOc1ccc(-c2nc(N3CCN(C)CC3)c3ccccc3n2)cc1	?	34%	-8%
CCOc1cccc(C2c3[nH]c4ccccc4c3CCN2C(=O)c2ccccc2F)c1 (stereo not given)	5.6µM*	nt	-6%
CC(C)(C(=O)N1CCC1(C)C(=O)NC1Cc2ccccc2C1)c1ccccc1 (stereo not given)	?	-2%	-3%
COC(=O)c1ccc(NC(=O)N2CCc3c([nH]c4ccccc34)C2c2ccc(C)cc2)cc1 (stereo not given)	4.5µM*	nt	-17%
